Reference: PubChem BioAssay (EPA / NIEHS)
Records with an inconclusive call do not appear. Active and inactive are the calls of the source. Rule for the calls, unless noted: active = hit-call score of the fitted dose curve at least 0.9, where 1 is the maximum; inconclusive = response in the unintended direction; inactive = score below 0.9.

Assay: CEETOX_H295R_CORTISOL: CeeTox H295R High-throughput Steroidogenesis Assay for Cortisol (AID 2283438; active = hit-call score of the fitted dose curve at least 0.9, where 1 is the maximum; inactive = score below 0.9;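 note: cortisol secreted into medium quantified by LC-MS/MS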)
Settings: actives raise or lower the signal
Procedure, shortened: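 Steroidogenesis in H295R, per modified OECD 456: 48 h forskolin (10 uM), then 48 h exposure, 0.1% DMSO. Cortisol by extraction and tandem MS; viability by MTT (570/650 nm); cytotoxic chemicals diluted and re-tested.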

| SMILES | AC50 | outcome |
| --- | --- | --- |
| CC(Cc1ccc(C(C)(C)C)cc1)CN1C[C@@H](C)O[C@@H](C)C1 (stereo not given in full) | 39.5 µM (active) | – |
| O=CNC(N1CCN(C(NC=O)C(Cl)(Cl)Cl)CC1)C(Cl)(Cl)Cl (stereo not given) | – | inactive |
| Oc1cc(Cl)ccc1Cl | – | inactive |

Assay: CEETOX_H295R_DOC: CeeTox H295R High-throughput Steroidogenesis Assay for DOC (AID 2283439; active = hit-call score of the fitted dose curve at least 0.9, where 1 is the maximum; inactive = score below 0.9)
Settings: actives raise or lower the signal
Procedure, shortened: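 H295R, fsk 10 uM ×48 h pre, cmpd ×48 h (0.1% DMSO). Media → MTBE extr. → LC-MS/MS, DOC. Bidirectional fit vs DMSO; MTT viability same wells, re-test diluted if <70%.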

| SMILES | AC50 | outcome |
| --- | --- | --- |
| CC(Cc1ccc(C(C)(C)C)cc1)CN1C[C@@H](C)O[C@@H](C)C1 (stereo not given in full) | 9.92 µM (active) | – |
| O=CNC(N1CCN(C(NC=O)C(Cl)(Cl)Cl)CC1)C(Cl)(Cl)Cl (stereo not given) | – | inactive |
| Oc1cc(Cl)ccc1Cl | – | inactive |

Assay: CEETOX_H295R_PROG: CeeTox H295R High-throughput Steroidogenesis Assay for Progesterone (PROG) (AID 2283442; active = hit-call score of the fitted dose curve at least 0.9, where 1 is the maximum; inactive = score below 0.9;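 for AC50: human H295R adrenal cells primed with 10 µM forskolin before dosing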)
Settings: actives raise or lower the signal
Procedure, shortened: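 Measured analyte is progesterone secreted by H295R cells at 48 h of chemical treatment, following 10 uM forskolin priming. Quantitation used HPLC-MS/MS against a 7-point standard curve; cytotoxicity was checked by MTT absorbance.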

| SMILES | AC50 | outcome |
| --- | --- | --- |
| CC(Cc1ccc(C(C)(C)C)cc1)CN1C[C@@H](C)O[C@@H](C)C1 (stereo not given in full) | 0.053 µM (active) | – |
| O=CNC(N1CCN(C(NC=O)C(Cl)(Cl)Cl)CC1)C(Cl)(Cl)Cl (stereo not given) | – | inactive |
| Oc1cc(Cl)ccc1Cl | 30.6 µM (active) | – |

Assay: ATG_XTT_Cytotoxicity: Cytotoxicity Assessment in the Attagene TRANS-FACTORIAL HepG2 Assay (AID 2283584);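 for AC50: XTT signal for cell number as viability in transfected HepG2 cells; cells exposed to compound for 24 h before reading; active means loss of viability signal versus DMSO baseline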
Settings: not given
Procedure, shortened: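 24 h chemical exposure of reporter-transfected HepG2; XTT signal loss vs DMSO indicates cytotoxicity.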

| SMILES | outcome | AC50 |
| --- | --- | --- |
| Nc1ccc(-c2ccc(N)c(N)c2)cc1N | inactive | – |
| CCOP(O)OCC | inactive | – |
| C#CC1(O)CCCCC1 | inactive | – |
| O=c1[nH]c(Cl)c(Cl)cc1Cl | inactive | – |
| CCC(C)c1cc(C(C)(C)C)cc(-n2nc3ccccc3n2)c1O (stereo not given) | inactive | – |
| Nc1ccccc1C(=O)OCCc1ccccc1 | inactive | – |
| N#Cc1cccc(C#N)c1 | inactive | – |
| O=C(O)CCCc1ccc(N(CCCl)CCCl)cc1 | inactive | – |
| Nc1cc(Cl)cc(Cl)c1 | inactive | – |
| COc1ncc(F)c2nc(S(=O)(=O)Nc3c(F)cccc3F)nn12 | inactive | – |
| BrCBr | inactive | – |
| CCc1cccc(C)c1N(C(=O)CCl)[C@@H](C)COC | inactive | – |
| O=P1(NCCCl)OCCCN1CCCl (stereo not given) | inactive | – |
| CC(Cc1ccc(C(C)(C)C)cc1)CN1C[C@@H](C)O[C@@H](C)C1 (stereo not given in full) | inactive | – |
| O=C(O)c1cc[c]([Hg][Cl])cc1 | inactive | – |
| C[N+](C)(C)CC(=O)O | inactive | – |

| SMILES | outcome | AC50 |
| --- | --- | --- |
| CN(C)C(=O)C(c1ccccc1)c1ccccc1 | inactive | – |
| C=CCc1ccc(OC(=O)Cc2ccccc2)c(OC)c1 | inactive | – |
| O=P(O)(Oc1ccccc1)Oc1ccccc1 | inactive | – |
| CC1CCCC1.[C-]#[O+].[C-]#[O+].[C-]#[O+].[Mn] | inactive | – |
| O=C(O)COc1ccccc1 | inactive | – |
| [Cl][Sb]([Cl])[Cl] | inactive | – |
| CCC(=O)c1ccc(Cl)cc1 | inactive | – |
| Cc1ccc(N(SC(F)(Cl)Cl)S(=O)(=O)N(C)C)cc1 | – | 38.7 µM (active) |
| CC1(C)CC(=O)CC(C)(C)N1[O] | inactive | – |
| O=CNC(N1CCN(C(NC=O)C(Cl)(Cl)Cl)CC1)C(Cl)(Cl)Cl (stereo not given) | inactive | – |
| Oc1cc(Cl)ccc1Cl | inactive | – |
| O=[N+]([O-])c1cc(C(F)(F)F)c(Cl)c([N+](=O)[O-])c1Cl | – | 57.7 µM (active) |
| C[C@]12CCC(=O)C(O)=C1CC[C@@H]1[C@@H]2CC[C@]2(C)C(=O)CC[C@@H]12 | inactive | – |
| CSc1nc(N=[N+]=[N-])nc(NC(C)C)n1 | inactive | – |
| O=[N+]([O-])O.O=[N+]([O-])O.[Cd] | – | 12.3 µM (active) |
